Most compounds without a hit are left out; they make up all but 0.71% or so of the library.
ERG-DNA inh = inhibitors of human ERG Ets domain-DNA interaction. Potency, µM (series often up to 76.9 µM), actives largely listed as inhibitors. 0.028% of 370,000 active. P11308. fluorescence polarization, His-ERG Ets domain / labelled DNA; active means well fitted inhibition curve with a large enough effect in the polarisation, with a control signal flat; inconclusive means small, poorly fitted or top-dose-only effect, or effect the other way, or a change in a side signal; inactive means no such curve, though single readings can be large or run the other way; the % refers to the polarisation;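 further: polarization taken with two DNA probes labelled with fluorescein and Texas red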
Target sequence (P11308 whole entry, looked up, the tested form may be a part): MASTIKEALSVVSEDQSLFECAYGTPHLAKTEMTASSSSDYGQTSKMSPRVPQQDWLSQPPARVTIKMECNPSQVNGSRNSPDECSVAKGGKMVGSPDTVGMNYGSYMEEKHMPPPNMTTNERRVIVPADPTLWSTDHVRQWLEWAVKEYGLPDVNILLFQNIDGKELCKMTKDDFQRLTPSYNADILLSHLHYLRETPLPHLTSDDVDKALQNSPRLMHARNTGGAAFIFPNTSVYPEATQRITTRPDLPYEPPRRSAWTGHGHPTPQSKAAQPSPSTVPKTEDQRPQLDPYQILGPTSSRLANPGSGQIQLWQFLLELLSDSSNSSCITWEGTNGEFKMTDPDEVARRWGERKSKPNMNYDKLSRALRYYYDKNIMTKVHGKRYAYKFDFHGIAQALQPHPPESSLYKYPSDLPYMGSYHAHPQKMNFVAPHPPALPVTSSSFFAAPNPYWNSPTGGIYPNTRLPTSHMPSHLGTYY
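His-tagged ERG Ets domain (1 uM in the protein solution; 300mM KCl, 50mM Tris-HCl, 1mM EDTA, 1mM DTT, pH 7.5) received compound, then a probe mix of 5 nM fluorescein-DNA and 100nM Texas-615-DNA. Fluorescence polarization was read for both dyes.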
BLM inh = Bloom syndrome helicase (human) inhibition; Potency, µM (doses to about 56.1 µM), most hits filed as inhibitors; P54132; AID 2528; 0.2% of 350,000 active; recombinant BLM DNA unwinding, fluorescence dequenching; further: nearly all actives have a fitted effect of over 35% in size
RECQ1 inh-1 = blocks DNA unwinding by human RECQ1; P46063; RECQ1 DNA unwinding, red fluorescence kinetic read; Potency, µM (series often up to 57.3 µM), hits mostly inhibitors; 0.54% of 240,000 active; further: nearly all actives have a fitted effect of over 30% in size
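50 nM RECQ1T1 preincubated 15 min with compound in Tris pH 8.0 buffer with MgCl2, DTT, Tween-20 and 2.5 ug/ml poly(dI-dC); started with 200 nM TAMRA/BHQ-2 forked duplex and 2 mM ATP. Unwinding read as fluorescence (525/598 nm), two reads 2 h apart.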
RGS12 GoLoco inh = inhibitors of human Gai1-RGS12 GoLoco interaction (red fluorophore); 0.44% of 230,000 active; Potency, µM (doses to about 61.6 µM), actives largely listed as inhibitors; P63096; Gai1:RGS12 GoLoco peptide FP, rhodamine, 10 min; AID 880; active means well fitted inhibition curve with a large enough effect, not every such curve was filed as active; inactive means no such curve, though single readings can be large or run the other way; further: nearly all actives have a fitted effect of over 30% in size
TexasRed fluor = alters Texas Red total fluorescence, flagging assay interference. Potency, µM (titrated, usually from 106 µM). TRb/SRC2 Texas Red total fluorescence interference. 0.29% of 280,000 active; active means well fitted curve in either direction with a large enough effect; inconclusive means small, poorly fitted or top-dose-only effect
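Flags fluorescent or light-absorbing compounds by total fluorescence, S + 2P, at 555 nm excitation and 632 nm emission. Mixture: 20 nM Texas Red SRC2 peptide, 0.6 uM human TRb LBD, 1 uM T3, 5% DMSO; compound exposure 5 h at ambient temperature.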
TRb SRC2 PPI = inhibitors of human thyroid hormone receptor beta-SRC2 interaction | TRbeta-SRC2 peptide binding, fluorescence polarization; receptor liganded with 1 µM T3 | Potency, µM (series often up to 106 µM), usual class: inhibitors | 0.065% of 280,000 active | AID 1469; further: nearly all actives have a fitted effect of over 50% in size
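Assay buffer: 20 mM Tris-HCl, 100 mM NaCl, 10% glycerol, 1 mM EDTA, 0.01% NP-40, 1 mM DTT, 1 uM T3, 5% DMSO; TRb LBD 0.6 uM, Texas Red SRC2 20 nM; FP after 5 hr.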
RECQ1 inh conf = confirmation of human RECQ1 helicase inhibitors; shares compounds with RECQ1 inh-1; 28% of 610 active; RECQ1 helicase DNA unwinding, fluorescence; Potency, µM (doses to about 229 µM), actives largely listed as inhibitors; AID 2708; further: nearly all actives have a fitted effect of over 45% in size
RECQ1 ADP FP = ADP displacement flagged in RECQ1 inhibitor counter-screen; shares compounds with RECQ1 inh-1; Potency, µM (series often up to 228 µM), most hits filed as inhibitors; ADP fluorescence polarization displacement counterscreen; AID 2711; 27% of 530 active; further: nearly all actives have a fitted effect of over 45% in size
RECQ1 inh-2 = RECQ1 helicase inhibition confirmed, round 2; shares compounds with RECQ1 inh-1; recombinant RECQ1 DNA unwinding, red fluorescence; Potency, µM (series often up to 119 µM), usual class: inhibitors; 15% of 1,100 active; AID 504841; further: nearly all actives have a fitted effect of over 50% in size
Of the large screens only hits and unclear results are named; the others gave an inactive call (follow-up assays come after a bar, where shown). Unless noted, the call rests on the fitted dose curve; in most records, active means well fitted curve in the direction sought with a large enough effect; inconclusive means small, poorly fitted or top-dose-only effect, or another doubt; inactive means no such curve, though single readings can be large; an effect the other way counts as inactive or inconclusive.

Cc1cc(C)n2nc(C(=O)OCC(=O)c3cc(C)n(C)c3C)nc2n1	RECQ1 inh-1 inconclusive | RECQ1 inh-2 inconclusive
O=C(O)Cc1c[nH]c2ccccc12	none (no result: BLM inh, RECQ1 inh-1, RGS12 GoLoco inh, TexasRed fluor, TRb SRC2 PPI)
O=C(Nc1cc2c(oc1=O)CCCC2=O)c1ccc(Cl)cc1	BLM inh inconclusive, RECQ1 inh-1 14µM | RECQ1 inh conf 14µM | RECQ1 ADP FP inconclusive
O=C(CN1CCN(c2ccc(O)cc2)CC1)Nc1cc(S(=O)(=O)N2CCCC2)ccc1Cl	RECQ1 inh-1 13µM | RECQ1 inh conf inactive | RECQ1 ADP FP inactive | RECQ1 inh-2 inactive
CCC(=O)/C=C1/Sc2ccccc2N1CC	none
c1ccc2c(Nc3ccc4c(c3)OCCO4)c3c(nc2c1)CCC3	RECQ1 inh-1 inconclusive | RECQ1 inh-2 inactive
O=C(N/N=C/c1cccc(NC(=O)c2ccc(Cl)cc2)c1)c1ccc(O)cc1	RECQ1 inh-1 18µM | RECQ1 inh conf 112µM | RECQ1 ADP FP inactive
O=C1c2cccc3c(N4CCCCC4)ccc(c23)C(=O)N1c1cccc(O)c1	none
CCN(CC)S(=O)(=O)c1ccc(C(=O)NCc2n[nH]c(=S)n2-c2ccccc2OC)cc1	none (no result: ERG-DNA inh)
COc1cccc(CN2CCN(C(=O)c3ccc(-c4ccccc4)cc3)CC2)c1	RECQ1 inh-1 25µM | RECQ1 inh-2 inactive
O=C(CSc1nc(-c2ccc(F)cc2)cs1)NC(=O)NCc1ccco1	RECQ1 inh-1 35µM | RECQ1 inh-2 inconclusive
Cc1ccc(C)n1-c1sccc1C(=O)O	RECQ1 inh-1 20µM | RECQ1 inh conf inactive
CS(=O)(=O)Nc1cccc(-c2nc(N3CCNCC3)c3ccccc3n2)c1	none (no result: ERG-DNA inh)
O=C(CSc1nnc(-c2ccncc2)n1Cc1ccco1)Nc1nc(-c2ccccc2)cs1	none | RECQ1 inh conf inactive | RECQ1 ADP FP inactive
Cc1ccc(C(=O)c2cc([N+](=O)[O-])ccc2N2CCCCC2)c(C)c1	RECQ1 inh-1 1.6µM | RECQ1 inh-2 inactive
CCc1nnc(NC(=O)c2sc3nc4c(cc3c2N)CCCCCC4)s1	RECQ1 inh-1 inconclusive | RECQ1 inh-2 inconclusive
N#Cc1cccc(-c2nccc(NCc3cccnc3)n2)c1	none (no result: ERG-DNA inh, TexasRed fluor, TRb SRC2 PPI)
N[C@@H]1[C@@H](O)[C@H](O)[C@@H](CO)O[C@H]1O	none (no result: ERG-DNA inh, BLM inh, RECQ1 inh-1, RGS12 GoLoco inh)
CCOc1ccccc1-c1nnc2n1N=C(c1ccc(OC)c(OC)c1)CS2	none (no result: ERG-DNA inh, RGS12 GoLoco inh) | RECQ1 inh conf inactive
C[C@H]1Cc2c(COc3ccccc3)nc3c(c2CO1)CN(C(=O)c1ccco1)CC3	none (no result: ERG-DNA inh)
O=C(CC(C(=O)O)P(=O)(c1ccccc1)c1ccccc1)c1ccc(Br)cc1 (configuration not stated)	none | RECQ1 inh conf inactive | RECQ1 ADP FP inactive
COc1ccc(NC(=O)CSc2nnc(Cc3cccn3C)n2-c2ccc(OC)cc2)cc1	none
CC1=NN(c2ccc(Cl)c(C(=O)O)c2)C(=O)/C1=C\c1ccc(-c2ccc(C(=O)O)cc2)o1	RECQ1 inh-1 inconclusive, TexasRed fluor inconclusive | RECQ1 inh-2 inconclusive
O=C(O)Cc1c[nH]c2cccc(O)c12	RECQ1 inh-1 32µM, TexasRed fluor inconclusive | RECQ1 inh-2 inactive

From PubChem
